PubChem BioAssay
The source made the active and inactive calls.

Key:
[1] = tested on: PRMT1 (protein arginine N-methyltransferase 1); assay: small molecules binding arginine methyltransferase PRMT1 – biochemical, small-molecule microarray, 635 nm fluorescence, primary screen (AID 1088); details: higher = more signal;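 note: binding of Prmt1 protein to compounds spotted on small-molecule microarray slides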
[2] = growth effects on S. cerevisiae YJM789 – YJM789 clinical isolate, OD600, 24 h, basal, primary screen (AID 1089); details: higher = more signal, called active from +8 up or from −8 down;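 note: growth of clinical yeast isolate S. cerevisiae YJM 789 seeded 1000 cells per well; test concentration not given here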
[3] = S. pombe growth modifiers, basal conditions – strain 972, OD600, 24 h, no modulator, primary screen (AID 1090);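 note: basal condition with compound alone and no growth modifier present; test concentration not given here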; details: S. pombe 972 growth, higher = more signal, called active from +8 up or from −8 down
[4] = budding yeast growth modifiers under rapamycin – strain BY4716, OD600, 96 h, primary screen (AID 1091); note: test concentration not given here; details: S. cerevisiae BY4716 + rapamycin, higher = more signal, called active from +8 up or from −8 down
[5] = target: Torsin-1A-interacting protein 2 (Homo sapiens) (UniProt Q8NFQ8); assay: small molecules binding lysate-expressed LULL1 – cell lysate, human LULL1 lysate, 635/667 nm fluorescence, primary screen (AID 1092); details: small-molecule microarray, hLULL1 lysate binding, 635 nm fluorescence; higher = more signal;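 note: probe is lysate of COS7 cells overexpressing human LULL1; score merges per-feature 667 nm fluorescence with signal-to-noise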
[6] = optical density change of DRC41 E. coli – strain DRC41, OD650, 24 h, E. coli filamentation project, primary screen (AID 1093);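 note: MC1000 strain lacking acrAB efflux and sulA so SOS filamentation is blocked; test concentration not given here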; details: E. coli DRC41 growth, higher = more signal, called active from +8 up or from −8 down
[7] = probe aLefty2 binding to arrayed compounds – biochemical, biotinylated probe, 635/667 nm fluorescence, primary screen (AID 1094); details: small-molecule microarray, higher = more signal;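 note: score merges spot fluorescence near 667 nm with spot signal-to-noise ratio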
[8] = tested on: Noggin (protein binding on small-molecule microarray); assay: small molecules binding Noggin protein – biochemical, 635/667 nm fluorescence, primary screen (AID 1095); details: 635 nm fluorescence, higher = more signal;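 note: score merges 667 nm feature fluorescence with signal to noise over triplicate slides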
[9] = target: Neurogenic locus notch homolog protein 3 (Homo sapiens) (UniProt Q9UM47); assay: small molecules binding NOTCH3 protein – biochemical, 635/667 nm fluorescence, primary screen (AID 1096); details: small-molecule microarray, 635 nm fluorescence, higher = more signal
[10] = probe aEGFR binding to arrayed compounds – biochemical, biotinylated probe, 635/667 nm fluorescence, primary screen (AID 1097); details: small-molecule microarray, higher = more signal;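 note: probe is a biotinylated anti-EGFR antibody binding compounds printed on slides; score combines fluorescence near 667 nm and signal to noise of each spot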
[11] = tested on: Plasmodium falciparum Sir2 (PF13_0152, Sir2A); assay: Plasmodium falciparum Sir2A binding compounds – biochemical, small-molecule microarray, 635 nm fluorescence, primary screen (AID 1098); details: fluorescence 635 nm, higher = more signal;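 note: score merges spot fluorescence intensity with its signal-to-noise ratio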
[12] = probe aDKK1 binding to arrayed compounds – biochemical, biotinylated probe, 635/667 nm fluorescence, primary screen (AID 1099); details: small-molecule microarray, higher = more signal;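 note: score merges 667nm spot fluorescence with signal to noise across triplicate slides; reference of the scale not given here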
[13] = probe aCHRDL2 binding to arrayed compounds – biochemical, biotinylated probe, 635/667 nm fluorescence, primary screen (AID 1100); details: small-molecule microarray, higher = more signal
[14] = change in splice reporter luminescence, either direction, cell-based, HEK293, spliceosome inhibition project, primary screen (AID 1101); details: HEK293 splicing luciferase reporter, 24 h, higher = more signal, called active from +8 up or from −8 down;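 note: HEK293 cells carrying a splicing-competent luciferase reporter gene; test concentration not given here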
[15] = target: Fibroblast growth factor 10 (Homo sapiens) (UniProt O15520); assay: compounds binding fibroblast growth factor 10 – biochemical, small-molecule microarray, 635 nm fluorescence, primary screen (AID 1102); details: FGF10 binding, fluorescence 635 nm, higher = more signal
[16] = tested on: glycogen synthase kinase-3 (GSK3A per assay name; protocol says GSK3B); assay: compounds binding glycogen synthase kinase-3 – biochemical, small-molecule microarray, 635 nm fluorescence, GSK3A, primary screen (AID 1103); details: fluorescence 635 nm, higher = more signal; note: the record names both GSK3A and GSK3B
[17] = target: Epidermal growth factor receptor (Homo sapiens) (UniProt P00533); assay: compounds binding epidermal growth factor receptor – biochemical, small-molecule microarray, 635 nm fluorescence, primary screen (AID 1104); details: EGFR binding, higher = more signal;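 note: score merges 667 nm emission intensity with spot signal to noise over triplicate slides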
[18] = target: Follistatin-related protein 3 (Homo sapiens) (UniProt O95633); assay: compounds binding follistatin-related protein 3 – biochemical, small-molecule microarray, 635 nm fluorescence, primary screen (AID 1105); details: FSTL3 binding, higher = more signal;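 note: score merges emission near 667 nm and signal to noise per printed spot across three slides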
[19] = target: Dickkopf-related protein 1 (Homo sapiens) (UniProt O94907); assay: small molecules binding DKK1 protein – biochemical, small-molecule microarray, 635 nm fluorescence scan, primary screen (AID 1106); details: higher = more signal;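 note: score merges emission near 667 nm with signal to noise over three replicate slides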
[20] = tested on: Inhibin beta A chain (activin A); assay: small molecules binding activin A – biochemical, small-molecule microarray, 635 nm fluorescence scan, primary screen (AID 1107); details: INHBA, higher = more signal;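 note: mouse activin A protein probed at 4.33 µg/mL on printed slides; score merges bound-protein fluorescence near 667 nm with spot signal-to-noise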

Chain of Neurogenic locus notch homolog protein 3 (Homo sapiens) (Q9UM47 whole entry, looked up): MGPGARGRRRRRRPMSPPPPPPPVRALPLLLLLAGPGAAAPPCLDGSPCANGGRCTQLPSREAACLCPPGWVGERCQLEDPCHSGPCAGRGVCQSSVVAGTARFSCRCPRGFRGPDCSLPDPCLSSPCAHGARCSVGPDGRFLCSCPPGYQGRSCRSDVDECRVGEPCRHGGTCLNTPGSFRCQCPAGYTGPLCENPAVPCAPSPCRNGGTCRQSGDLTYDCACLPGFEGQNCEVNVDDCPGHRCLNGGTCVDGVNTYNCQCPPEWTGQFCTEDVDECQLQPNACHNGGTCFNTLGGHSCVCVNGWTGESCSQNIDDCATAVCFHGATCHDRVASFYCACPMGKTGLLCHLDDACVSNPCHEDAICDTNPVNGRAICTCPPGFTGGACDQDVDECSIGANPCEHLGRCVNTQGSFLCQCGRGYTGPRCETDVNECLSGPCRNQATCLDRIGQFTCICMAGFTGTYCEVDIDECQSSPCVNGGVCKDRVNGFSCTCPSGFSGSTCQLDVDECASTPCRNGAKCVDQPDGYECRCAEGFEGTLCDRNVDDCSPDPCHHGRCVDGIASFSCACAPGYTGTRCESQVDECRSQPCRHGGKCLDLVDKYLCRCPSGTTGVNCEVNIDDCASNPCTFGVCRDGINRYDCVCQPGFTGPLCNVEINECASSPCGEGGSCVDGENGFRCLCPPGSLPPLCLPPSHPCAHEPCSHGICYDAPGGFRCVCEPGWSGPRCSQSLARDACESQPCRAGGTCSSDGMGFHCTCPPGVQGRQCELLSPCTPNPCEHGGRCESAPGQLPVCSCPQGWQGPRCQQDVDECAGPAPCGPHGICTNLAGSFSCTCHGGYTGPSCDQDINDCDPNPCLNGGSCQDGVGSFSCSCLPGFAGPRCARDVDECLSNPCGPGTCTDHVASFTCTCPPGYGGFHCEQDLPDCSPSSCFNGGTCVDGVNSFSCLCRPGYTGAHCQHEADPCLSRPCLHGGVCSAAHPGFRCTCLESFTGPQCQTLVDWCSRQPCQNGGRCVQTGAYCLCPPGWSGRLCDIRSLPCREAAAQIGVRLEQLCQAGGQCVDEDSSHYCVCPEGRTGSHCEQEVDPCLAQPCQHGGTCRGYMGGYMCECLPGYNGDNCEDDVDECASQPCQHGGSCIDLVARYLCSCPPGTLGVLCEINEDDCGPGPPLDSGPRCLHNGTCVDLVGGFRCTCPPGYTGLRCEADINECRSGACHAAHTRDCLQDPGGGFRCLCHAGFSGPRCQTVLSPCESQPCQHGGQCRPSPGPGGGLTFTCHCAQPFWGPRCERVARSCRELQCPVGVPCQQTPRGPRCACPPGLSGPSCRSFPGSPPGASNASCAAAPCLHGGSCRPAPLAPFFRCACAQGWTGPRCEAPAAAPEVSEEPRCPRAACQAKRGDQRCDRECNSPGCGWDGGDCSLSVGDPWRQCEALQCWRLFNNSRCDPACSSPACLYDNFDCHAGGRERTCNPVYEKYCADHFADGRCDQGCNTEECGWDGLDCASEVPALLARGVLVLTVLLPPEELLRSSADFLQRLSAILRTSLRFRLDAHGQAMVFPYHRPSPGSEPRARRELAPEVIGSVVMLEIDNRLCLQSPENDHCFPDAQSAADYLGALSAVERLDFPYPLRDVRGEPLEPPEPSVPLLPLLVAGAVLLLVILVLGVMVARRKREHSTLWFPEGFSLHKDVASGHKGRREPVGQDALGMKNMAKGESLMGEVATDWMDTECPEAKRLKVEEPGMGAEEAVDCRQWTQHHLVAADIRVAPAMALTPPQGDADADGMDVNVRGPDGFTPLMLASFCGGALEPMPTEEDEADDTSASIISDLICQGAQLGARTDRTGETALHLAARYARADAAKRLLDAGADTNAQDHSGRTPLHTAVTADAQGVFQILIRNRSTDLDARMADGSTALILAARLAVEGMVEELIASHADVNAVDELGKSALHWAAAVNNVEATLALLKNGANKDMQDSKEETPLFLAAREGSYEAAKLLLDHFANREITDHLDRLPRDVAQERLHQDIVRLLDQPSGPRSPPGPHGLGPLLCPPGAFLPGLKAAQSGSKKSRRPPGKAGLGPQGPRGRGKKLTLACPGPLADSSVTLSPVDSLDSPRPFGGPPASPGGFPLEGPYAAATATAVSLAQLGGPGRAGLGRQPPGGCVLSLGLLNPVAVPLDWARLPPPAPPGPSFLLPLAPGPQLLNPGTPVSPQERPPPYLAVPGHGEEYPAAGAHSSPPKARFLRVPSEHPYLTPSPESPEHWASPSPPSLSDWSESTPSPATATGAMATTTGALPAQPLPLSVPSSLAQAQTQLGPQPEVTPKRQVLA
Chain of Torsin-1A-interacting protein 2 (Homo sapiens) (Q8NFQ8 whole entry, looked up): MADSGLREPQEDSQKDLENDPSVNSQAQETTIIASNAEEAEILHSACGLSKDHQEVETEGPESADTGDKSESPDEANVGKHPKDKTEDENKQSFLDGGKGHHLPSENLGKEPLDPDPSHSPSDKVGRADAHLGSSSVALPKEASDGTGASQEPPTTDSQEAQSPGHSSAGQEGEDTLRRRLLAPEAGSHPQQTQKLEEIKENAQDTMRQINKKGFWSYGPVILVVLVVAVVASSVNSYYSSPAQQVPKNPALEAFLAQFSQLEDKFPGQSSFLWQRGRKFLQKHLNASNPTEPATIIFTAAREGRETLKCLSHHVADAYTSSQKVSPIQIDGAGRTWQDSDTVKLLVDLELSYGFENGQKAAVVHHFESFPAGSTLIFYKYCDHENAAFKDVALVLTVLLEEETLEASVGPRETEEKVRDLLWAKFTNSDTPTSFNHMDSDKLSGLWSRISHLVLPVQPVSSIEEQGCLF
Chain of Follistatin-related protein 3 (Homo sapiens) (O95633 whole entry, looked up): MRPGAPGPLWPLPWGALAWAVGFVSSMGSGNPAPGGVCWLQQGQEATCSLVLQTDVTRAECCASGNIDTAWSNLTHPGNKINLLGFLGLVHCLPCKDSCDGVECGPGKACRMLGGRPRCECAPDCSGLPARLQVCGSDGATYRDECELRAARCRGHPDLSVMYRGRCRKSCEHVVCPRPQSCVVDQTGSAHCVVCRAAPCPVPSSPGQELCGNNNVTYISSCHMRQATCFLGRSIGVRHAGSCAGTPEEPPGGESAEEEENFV
Chain of Fibroblast growth factor 10 (Homo sapiens) (O15520 whole entry, looked up): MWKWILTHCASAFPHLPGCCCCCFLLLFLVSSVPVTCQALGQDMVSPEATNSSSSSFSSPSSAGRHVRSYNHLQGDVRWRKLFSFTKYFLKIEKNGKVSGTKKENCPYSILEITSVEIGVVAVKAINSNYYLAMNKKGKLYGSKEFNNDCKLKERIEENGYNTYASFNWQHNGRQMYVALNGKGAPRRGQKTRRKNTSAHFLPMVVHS
Chain of Dickkopf-related protein 1 (Homo sapiens) (O94907 whole entry, looked up): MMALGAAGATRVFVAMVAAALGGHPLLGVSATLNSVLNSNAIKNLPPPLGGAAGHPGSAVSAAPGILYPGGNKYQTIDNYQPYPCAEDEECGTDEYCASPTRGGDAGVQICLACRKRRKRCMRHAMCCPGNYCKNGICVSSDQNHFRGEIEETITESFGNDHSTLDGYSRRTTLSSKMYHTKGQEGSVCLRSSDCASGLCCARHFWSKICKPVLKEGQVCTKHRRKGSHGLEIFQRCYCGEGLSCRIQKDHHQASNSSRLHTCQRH
Chain of Epidermal growth factor receptor (Homo sapiens) (P00533 whole entry, looked up): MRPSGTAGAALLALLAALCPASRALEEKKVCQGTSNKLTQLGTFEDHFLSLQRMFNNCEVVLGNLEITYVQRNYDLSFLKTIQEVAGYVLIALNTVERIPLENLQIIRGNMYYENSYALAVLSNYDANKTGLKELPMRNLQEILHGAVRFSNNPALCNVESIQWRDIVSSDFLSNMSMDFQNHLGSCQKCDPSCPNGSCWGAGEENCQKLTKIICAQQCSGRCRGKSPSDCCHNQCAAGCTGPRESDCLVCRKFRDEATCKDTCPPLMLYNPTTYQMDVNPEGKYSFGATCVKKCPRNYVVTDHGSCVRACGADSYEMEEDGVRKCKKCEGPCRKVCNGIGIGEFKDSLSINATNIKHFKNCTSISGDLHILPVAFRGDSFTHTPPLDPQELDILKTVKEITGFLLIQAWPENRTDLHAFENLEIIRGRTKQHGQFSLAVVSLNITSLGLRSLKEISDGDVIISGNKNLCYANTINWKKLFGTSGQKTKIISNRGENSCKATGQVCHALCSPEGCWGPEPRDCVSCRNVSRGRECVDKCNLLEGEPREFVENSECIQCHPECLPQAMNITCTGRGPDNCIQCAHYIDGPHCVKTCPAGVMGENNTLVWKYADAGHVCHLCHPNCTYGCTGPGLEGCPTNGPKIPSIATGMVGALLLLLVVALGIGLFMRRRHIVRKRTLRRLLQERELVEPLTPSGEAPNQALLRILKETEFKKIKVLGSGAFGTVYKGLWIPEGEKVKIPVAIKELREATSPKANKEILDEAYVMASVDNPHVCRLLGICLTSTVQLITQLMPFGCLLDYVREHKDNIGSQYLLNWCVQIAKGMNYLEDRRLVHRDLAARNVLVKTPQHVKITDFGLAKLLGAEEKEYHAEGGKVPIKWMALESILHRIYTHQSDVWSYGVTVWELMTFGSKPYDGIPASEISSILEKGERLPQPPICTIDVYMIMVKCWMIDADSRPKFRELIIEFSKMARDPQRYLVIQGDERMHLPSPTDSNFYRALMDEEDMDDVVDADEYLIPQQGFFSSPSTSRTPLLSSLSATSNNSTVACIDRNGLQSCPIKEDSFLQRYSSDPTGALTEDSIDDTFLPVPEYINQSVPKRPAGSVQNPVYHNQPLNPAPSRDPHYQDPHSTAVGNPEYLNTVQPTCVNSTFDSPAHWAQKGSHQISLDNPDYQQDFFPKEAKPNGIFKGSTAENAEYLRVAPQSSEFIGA

| SMILES | composite z-score [1] | z-score [2] | z-score [3] | z-score [4] | composite z-score [5] | z-score [6] | composite z-score [7] | composite z-score [8] | composite z-score [9] | composite z-score [10] | composite z-score [11] | composite z-score [12] | composite z-score [13] | z-score [14] | composite z-score [15] | composite z-score [16] | composite z-score [17] | composite z-score [18] | composite z-score [19] | composite z-score [20] |
| --- | --- | --- | --- | --- | --- | --- | --- | --- | --- | --- | --- | --- | --- | --- | --- | --- | --- | --- | --- | --- |
| Cc1ccc(S[C@]2(C(=O)NCC(C)C)CC(=O)N(C3Cc4ccccc4C3)[C@@H]2c2ccc(CO)cc2I)cc1 | -0.409 | -0.766 (inactive) | -1.49 (inactive) | 1.51 (inactive) | 0.724 | -0.0979 (inactive) | 0.0349 | -1.45 | -0.933 | -0.294 | 1.35 | -0.126 | -0.0156 | -0.968 (inactive) | -0.767 | -0.61 | -0.821 | 0.594 | -1.02 | 0.847 |
| CCOC(=O)C=Cc1cc(F)ccc1O | 0.311 | -26.6 (active) | -15.2 (active) | -1.06 (inactive) | 0.905 | -0.624 (inactive) | -0.0446 | -0.173 | -0.18 | -0.233 | 0.188 | -0.137 | -0.31 | -1.37 (inactive) | 0.168 | -0.126 | 0.0683 | 0.0871 | -0.258 | 0.835 |
| CC(C)C[C@@H]1NC(=O)[C@@H]2C[C@H](C(=O)NCCCCCC[N+](C)(C)C)[C@H](c3cccc(OCCO)c3)N2C1=O | 1.58 | -0.632 (inactive) | 0.806 (inactive) | 0.24 (inactive) | 3.23 | -0.209 (inactive) | -0.135 | -0.143 | 0.766 | -0.0572 | 1.78 | -0.294 | 0.512 | -0.261 (inactive) | 0.225 | 0.221 | -0.138 | -0.168 | 0.449 | 0.327 |
| C=C(C(=O)CC[C@H](OC(=O)c1ccccc1-c1ccccc1C(=O)O)c1ccccc1OCCO)C(C)C | 1.41 | 0.574 (inactive) | -0.788 (inactive) | -0.927 (inactive) | 1.46 | 0.968 (inactive) | -0.199 | 0.695 | 0.257 | -0.194 | 1.01 | -0.175 | -0.459 | -0.456 (inactive) | 0.238 | 0.304 | -0.388 | 0.176 | 0.273 | 1.16 |
| COCC(=C=CC[C@@H](O)c1ccc(OCCO)cc1)CCO | 0.271 | 0.177 (inactive) | 0.0708 (inactive) | -0.18 (inactive) | 1.73 | 0.802 (inactive) | -0.132 | 0.913 | 0.622 | -0.125 | 1.67 | -0.0695 | -0.113 | 1.12 (inactive) | 1.27 | -0.155 | -0.265 | 0.409 | 0.299 | 0.892 |
| CN(C)CCCCNC(=O)[C@H]1C[C@H]2C(=O)N[C@@H](CCCC[N+](C)(C)C)C(=O)N2[C@H]1c1ccc(O)cc1 | 0.366 | -0.838 (inactive) | 0.0639 (inactive) | -0.682 (inactive) | -0.2 | 0.744 (inactive) | -0.0011 | -0.0923 | -0.529 | -0.194 | 1.26 | -0.209 | -0.328 | -1.48 (inactive) | -0.937 | -0.55 | -0.327 | -0.205 | 0.357 | 0.0643 |
| COCCOC(=O)N1C(=O)[C@@]2(c3cc(C#CC4(O)CCCCCC4)ccc31)[C@H](c1ccc(OCCO)cc1)N1[C@H](c3ccccc3)[C@H](c3ccccc3)OC(=O)[C@H]1[C@@H]2C(=O)Nc1nc2ccccc2s1 | 1.54 | 1.76 (inactive) | 1.05 (inactive) | 2.93 (inactive) | 1.57 | 0.11 (inactive) | 0.225 | 1.42 | 1.05 | 0.219 | 1.41 | 0.722 | 0.208 | 0.268 (inactive) | 1.05 | 0.522 | 0.538 | 1.33 | 0.559 | 0.308 |
| O=C1OCCC/C=C\[C@H]2OC34C=CCN(c5ccc6ccccc6c5)C(=O)[C@H]3N(CCCO)C(=O)[C@@H]4C12 (stereo not given in full) | 0.463 | -1.59 (inactive) | -0.647 (inactive) | -0.597 (inactive) | 0.969 | -0.377 (inactive) | -0.091 | -0.534 | 0.0065 | -0.195 | 0.548 | -0.326 | 0.445 | 0.752 (inactive) | -0.365 | -0.216 | -0.315 | -0.451 | -1.31 | 0.479 |
| CN(C)C(=O)[C@@]1(Cc2ccccc2)COC(c2ccc(OCCCO)cc2)=N1 | 0.243 | -0.0054 (inactive) | -4.61 (inactive) | -1.59 (inactive) | 2.87 | 1.31 (inactive) | 0.137 | -0.955 | -0.451 | 0.0005 | 0.429 | -0.246 | -0.0283 | -0.781 (inactive) | -0.304 | 0.792 | 0.197 | -0.718 | -0.59 | -0.512 |
| COCCOC(=O)N1C(=O)[C@@]2(c3cc(C#CCC(C(=O)OC)C(=O)OC)ccc31)[C@H](c1ccc(O)cc1)N1[C@H](c3ccccc3)[C@H](c3ccccc3)OC(=O)[C@H]1[C@@H]2C(=O)NC[C@H](O)c1ccccc1 | 1.38 | 0.326 (inactive) | -0.371 (inactive) | 0.875 (inactive) | 2.75 | 1.81 (inactive) | -0.0788 | 0.171 | 0.68 | 0.0153 | 0.542 | 0.362 | 0.181 | 0.579 (inactive) | 0.681 | 0.882 | 0.335 | 0.602 | 0.148 | 0.466 |
